Measured values taken from ChEMBL document CHEMBL4513216, “Probing the Open Global Health Chemical Diversity Library for Multistage-Active Starting Points for Next-Generation Antimalarials” (ACS Infect Dis, 2020).
Screen size: about 69,000 compounds; about 8,600 (12%) showed an effect of 50% or more. The full list was thinned out, with strong results kept by preference.

System: Plasmodium berghei
Test: Screen against P. berghei liver stage (PbLuc), transformed with Luciferase, at 10uM
Type: functional, HepG2
Conditions: tested at 10 uM

SMILES	INHIBITION [%]
Cc1cccc(-c2ccc(C(=O)NCCN3CCOCC3)c(=O)[nH]2)c1	68.6
CC(=O)N1CCN(c2cc(-n3cccc3)ncn2)CC1	-12.1
Cc1ncncc1C(=O)NCCn1nc2ccccn2c1=O	12.915
CCc1cc(C(F)(F)F)c2c(C3CCN(C(=O)COC)CC3)noc2n1	52
CCN(Cc1noc(C2CC2)n1)C(=O)c1onc2ccccc12	48.1
CNc1cccc(C2CCCN(Cc3ncc[nH]3)C2)n1 (centres undefined)	15.9
CCCC(NC(=O)NCc1cccc(N(C)C)n1)c1ccccn1 (centres undefined)	58.5
O=C(c1ccc[nH]1)N1C[C@@H]2CC[C@H]1CN(c1ncccn1)C2	-16.5
CN(C)c1ncc(-c2cc(C(=O)NCCC#N)n(CC3CC3)c2)cn1	-2.35
O=C(NC[C@]12COC[C@H]1CN(Cc1nccs1)C2)N1CCCC1	-20.5
Cc1cc(C)c(C#N)c(NCCSc2nncn2C)n1	7.45
CCc1noc(C2CCCCN2C(=O)c2cc(C)n(C)n2)n1 (centres undefined)	52.4
O=C(c1ccc(-c2cnco2)cc1)N1CCC(Nc2cccnn2)CC1	-46.2
CN(C)C(=O)CN1C[C@H]2CN(Cc3cccc(F)c3)C(=O)[C@H]2C1	25.2
O=C(c1cccc(C2CCNC2)c1)N1CCC(N2CCC(O)CC2)CC1 (centres undefined)	35.1
CCOc1ccc(OCCN2CCC(N3CCNC3=O)CC2)cc1	81.8
COCCCN(Cc1cnc(C2CCCCC2)nc1)C1CCN(C)CC1	49.4
CC(C)(C)c1n[nH]c(C2CN(C(=O)c3cnc[nH]3)CCO2)n1 (centres undefined)	-42.1
CC(=O)Nc1ccc(-n2cncn2)c(F)c1	-6.91
CCc1n[nH]c(C(=O)N2CCN(c3ccc4ccccc4c3)CC2)c1C	61.1
CC(=O)Nc1ccccc1Sc1nc(Br)nn1C	5.58
O=C(c1cnc(-c2cnccn2)s1)N1CCCC(n2cccn2)C1 (centres undefined)	10
COc1ccccc1OCC(=O)NCC(C)(O)C1CC1 (centres undefined)	-3.51
COc1ncc(-c2cc(NCCN(C)C)nc3[nH]ccc23)c(OC)n1	49
O=C(NC1CC1)c1cn(C2CCN(c3cc(C4CC4)ncn3)CC2)nn1	39.3
O=C([C@H]1CCCO1)N1CCC2(CC1)CNCc1ccccc12	17.2

SMILES	INHIBITION [%]
CCN1CCn2c(C)cnc2C12CCN(C(=O)c1ccc(Cl)cc1)CC2	31.9
O[C@@H]1CC(CNCc2ccc(F)cc2)(COc2cccnc2)C[C@@H]1O (some centres undefined)	38.1
CN1CCOC(CNCc2csc(C3CCCCC3)n2)C1 (centres undefined)	13.6
O=C(Nc1cccc(C(=O)OCC2CCCN2)c1)c1ccoc1 (centres undefined)	-97.2
O=C(O)C(c1ccc(O)cc1)N1CCC(N2CCSCC2)CC1 (centres undefined)	18.6
CCN(CC)C(=O)NC(C)c1ccc(Oc2cccnc2)c(F)c1 (centres undefined)	36.3
O=C(C1CCCC1)N1C[C@@H]2CCN(c3cnccn3)C[C@@H]2C1	16.1
CCn1c(C)cc(C(=O)N2CCc3nnc(N)cc3C2)c1C	68.8
CO[C@H]1CN(Cc2cc(F)ccc2F)CC[C@@]12CCCO2	-9.27
Cc1cc(CN2CC[C@H]3[C@H]2CCN3CC(=O)N(C)C)oc1C	38.3
CN(C)C(=O)NCc1nnc2n1CCN(Cc1cccs1)C2	27.7
CCc1ccc(C2CC(=O)Nc3c2c(=O)[nH]n3C(C)C)cc1 (centres undefined)	79.7
CCC(CO)NCc1ccc(-c2ccc(F)c(Cl)c2)o1 (centres undefined)	18.8
Cc1ncsc1C(=O)NCC1CCC2(CCNCC2)CO1 (centres undefined)	-10.9
COc1ccc(C[C@H]2CN(c3cc(OC)ncn3)CC[C@@H]2OC)cc1	55.5
Cc1ccc(C(=O)N(CCC#N)Cc2ccccn2)cc1C	5.48
O=C1CCCN1c1cccc(N2CCC(NCCc3cscn3)CC2)c1	14.3
CCN(CC)CC(=O)NCCc1csc(N2CCCC2)n1	9.48
CCOc1ccccc1CCC(=O)Nc1c(C)nn(C)c1C	22.6
Cc1cc(C)n(CCC(=O)N2CCC(Nc3cccnn3)CC2)n1	-16.75
COCCS(=O)(=O)NC(C)c1cccc(C)c1C (centres undefined)	48.2
CN(Cc1ccco1)C(=O)[C@H]1CSCN1C(=O)OC(C)(C)C	29.6
Cc1ncc(C(=O)N2CCCN(Cc3ccccc3F)CC2)c(O)n1	34.9
Cc1noc(C)c1CN1CCOCC12CCN(c1nccs1)CC2	67.5
CCN1CCC2(CN(C(=O)N(C)C)CC23CCN(CC2CC2)CC3)C1=O (centres undefined)	-38.1
CN(C)C(=O)CN1CCCC1c1nc(N)ncc1-c1ccc(F)cc1 (centres undefined)	34

SMILES	INHIBITION [%]
COCC(=O)N[C@H](C(=O)NC(C)c1cccc(C)c1C)C(C)C (some centres undefined)	28.7
OCCn1nccc1C1CCN(CCOc2ccccc2F)CC1	27.8
COc1cccc(CN(C)C(=O)NCc2c(C)cc(C)[nH]c2=O)c1	22.3
c1csc(CN2CCC3(CCCN3CC3CC3)CC2)n1	33
Cc1c(Br)cccc1C(=O)NCCC1CCCNC1 (centres undefined)	28.6
CCn1ccnc1CN1CCN(Cc2cnc(C)cn2)CC1C (centres undefined)	13.2
CCCn1nc(C)c(CN2CC3(CCOC3)CCC2=O)c1C (centres undefined)	64.5
CN(C)Cc1nnc2n1CCN(c1cnccn1)CC2	-4.02
C=C(C)COc1ccccc1C(=O)NCCCc1nnn[nH]1	31.2
CC(CN1CCC2(CC1)N=C(N(C)C)NC2=O)c1ccccc1 (centres undefined)	0.825
Cc1cnn(CCNCC(O)c2ccc(S(C)(=O)=O)cc2)c1 (centres undefined)	12.6
Cc1nncn1CCNC(=O)C(C)(C)c1cccc(C(F)(F)F)c1	-0.758
COC(=O)C(CO)NC(=O)c1cn(Cc2ccccc2F)nn1 (centres undefined)	-4.4
CNC(=O)[C@@H]1COC[C@H]2CN(C(=O)c3ccc(C)c(F)c3)C[C@H]21	31.9
O=C(Cn1ccc2ccccc21)NCc1cc(N2CCOCC2)ncn1	12.8
CSCC[C@H](NC(=O)CCn1ccc2c(Br)cccc21)C(=O)O	-2.13
Cn1c(C(N)=O)cc2c1CN(C(=O)C1CC(=O)N(C(C)(C)C)C1)CC2 (centres undefined)	48
Cn1cccc1C(=O)N1CCc2ncnc(N3CCCC3)c2CC1	48.9
Cn1nccc1C1CCN(CC(=O)NCC2CC2)CC1	70.8
CCc1cc(C(F)(F)F)c2c(C3CCCN(C(=O)COC)C3)noc2n1 (centres undefined)	-8.12
CC(=O)N1CC(c2n[nH]c3ncccc23)C1	27.6
O=C([C@H]1CC[C@@H]2[C@@H](CCN2Cc2nccs2)O1)N1CCCCO1	19.5
O=C1CC2(CCCNC2)C(=O)N1Cc1cccc(F)c1 (centres undefined)	0.112
CN1CCN([C@@H]2CN(C(=O)CCOc3ccccc3)C[C@H]2O)CC1	6.08
CC(C)n1nnc(CC(=O)NCC2(c3cccc(F)c3)CCCC2)n1	26.7
CCN1CCC2(CC1)CC(NC(=O)c1c[nH]cn1)c1ccccc1O2 (centres undefined)	44.8

SMILES	INHIBITION [%]
c1cnnc(N2CCCC2CNCc2noc(C3CC3)n2)c1 (centres undefined)	-29.8
CSc1cccc(CN(C)C(=O)c2ccc(C3CCCNC3)cc2)c1 (centres undefined)	9.56
CC(O)CN1CCN(C(=O)c2ccn(-c3ccc(F)cc3)n2)CC1 (centres undefined)	-7.35
O=C(NC1CCC1)[C@H]1C[C@@H]2[C@@H](C1)OCCN2CC1CC1	36.4
CCNC(=O)N1CCC(=Cc2ccccc2)CC1	63.3
c1coc(-c2nc(CNC3CCC4(CCNCC4)CC3)no2)c1	33.1
CN1C(=O)COc2ccc(C(=O)Cn3cnc4ccsc4c3=O)cc21	47.9
O=C1CC(NS(=O)(=O)c2cccc(F)c2)CN1 (centres undefined)	10.7
CC(C)N1CC2(CCCN(c3ccnc4ccccc34)C2)CCC1=O (centres undefined)	65.1
CC(NC(=O)NCCc1cnn(C)c1)c1ccc(Cl)s1 (centres undefined)	68
CCOc1c(CNC2CSCCSC2)cccc1OC	24.9
COCc1cc(N2CCN(c3ccc(Cl)cn3)CC2)n2nccc2n1	54.5
CN1CCN([C@@H]2CCN(CC3=Cc4cc(Cl)ccc4OC3)C[C@H]2O)CC1	62.4
CN1C(=O)C2(CCN(CC3CC3)CC2)c2ccccc21	30.7
CN1C(=O)C2(CCN(c3ncccc3C(=O)O)CC2)c2ccccc21	-20.6
COc1cccc(CNc2cc(C)nc(-c3ccncc3)n2)c1OC	85.2
Cc1ccc(O)c(CN(CCCn2ccnc2)Cc2ccc(C)s2)c1	79.7
CC(C)(C)c1cnc(CN(Cc2cccnc2)CC2CCCO2)o1 (centres undefined)	75.4
Cc1ccc(NCc2ccc(C#N)cc2)c(CN(C)C)c1	86.7
COc1cccc(N2CCN(Cc3nccn3C(C)C)CC2=O)c1	59.5
Cc1cc2[nH]c(=O)oc2cc1S(=O)(=O)N1CCCC(N(C)C)CC1 (centres undefined)	11.6
CCN(CC)S(=O)(=O)N1CCCC(c2cccc(C(=O)O)c2)C1 (centres undefined)	-31.5
CNc1ncc(-c2ccc(NC(=O)[C@@H]3CCCCN3)cc2)cn1	4.08
CN1CC(=O)N(c2ccccc2)CC12CCN(C(=O)c1cnccn1)C2 (centres undefined)	29.3
O=C1NCCN1C1CCN(CCc2cccs2)CC1	29.5
Cn1cc(CN2CCOCC3(CCN(C4CCOCC4)C3)C2)cn1 (centres undefined)	11.6
